Reference: PMC11006913
Where a chain is given by its changes, count along the chain named.

Key:
Test in all cases: PBM; 200 nM protein, PBS
Settings in all cases: dsDNA, one strand shown
HOXA7 [1] = target: HOXA7 (Homo sapiens, UniProt P31268 116-202)
PRRX1 [2] = target: PRRX1 (Homo sapiens, UniProt P54821 80-166, F113S)
PITX2 = PITX2 (Homo sapiens, UniProt Q99697 72-157)
HOXA7 [3] = target: HOXA7 (Homo sapiens, UniProt P31268 116-202, W177C)
CRX = CRX (Homo sapiens, UniProt O43186 26-111, R41L)
PRRX1 [4] = target: PRRX1 (Homo sapiens, UniProt P54821 80-166)
PAX4 [5] = target: T1, PAX4 (Homo sapiens, UniProt O43316 9-242, R200K)
T1 sequence: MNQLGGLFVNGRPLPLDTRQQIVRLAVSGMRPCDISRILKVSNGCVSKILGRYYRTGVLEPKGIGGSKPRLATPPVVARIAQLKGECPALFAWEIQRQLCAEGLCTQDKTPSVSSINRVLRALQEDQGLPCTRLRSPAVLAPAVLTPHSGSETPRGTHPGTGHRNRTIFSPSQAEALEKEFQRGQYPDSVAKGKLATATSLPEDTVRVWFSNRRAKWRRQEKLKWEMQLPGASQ

PAX4 [6] = target: T2, PAX4 (Homo sapiens, UniProt O43316 9-242)
T2 sequence: T1 sequence with K192R

PAX4 [7] = target: T3, PAX4 (Homo sapiens, UniProt O43316 9-242, R200Q)
T3 sequence: T1 sequence with K192Q

PAX4 [8] = target: T4, PAX4 (Homo sapiens, UniProt O43316 9-242, F177V)
T4 sequence: T1 sequence with F169V, K192R

PAX4 [9] = target: T5, PAX4 (Homo sapiens, UniProt O43316 9-242, F177Y)
T5 sequence: T1 sequence with F169Y, K192R

PAX4 [10] = target: T6, PAX4 (Homo sapiens, UniProt O43316 9-242, R227W)
T6 sequence: T1 sequence with K192R, R219W

HOXB6 = HOXB6 (Homo sapiens, UniProt P17509 132-218, K202E)
ALX3 = ALX3 (Homo sapiens, UniProt O95076 139-225)
Sequence of ALX3 (O95076 139-225): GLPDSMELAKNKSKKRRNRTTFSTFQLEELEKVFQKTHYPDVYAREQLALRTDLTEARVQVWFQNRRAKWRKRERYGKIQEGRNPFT

Sequence of HOXA7 (Homo sapiens, UniProt P31268 116-202) (P31268 116-202): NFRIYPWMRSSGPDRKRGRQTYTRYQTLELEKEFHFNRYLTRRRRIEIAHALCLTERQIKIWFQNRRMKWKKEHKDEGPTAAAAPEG
Sequence of HOXA7 (Homo sapiens, UniProt P31268 116-202, W177C) (P31268 116-202 W177C): as the sequence (P31268 116-202) above, with W62C counted along it
Sequence of PRRX1 (Homo sapiens, UniProt P54821 80-166) (P54821 80-166): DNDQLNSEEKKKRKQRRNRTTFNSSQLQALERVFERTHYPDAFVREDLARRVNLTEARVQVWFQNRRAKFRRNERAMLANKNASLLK
Sequence of PRRX1 (Homo sapiens, UniProt P54821 80-166, F113S) (P54821 80-166 F113S): as the sequence (P54821 80-166) above, with F34S counted along it
Sequence of CRX (O43186 26-111 R41L): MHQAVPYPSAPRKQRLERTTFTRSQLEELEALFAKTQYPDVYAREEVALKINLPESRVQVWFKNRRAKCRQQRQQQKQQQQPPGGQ
Sequence of HOXB6 (P17509 132-218 K202E): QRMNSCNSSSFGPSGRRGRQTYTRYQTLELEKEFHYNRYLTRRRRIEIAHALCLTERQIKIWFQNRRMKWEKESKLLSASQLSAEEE

AAGATTAG was tested, and the binding signal (HOXA7 [1]) was 9.43 upbm affinity estimate (log intensity, higher = more binding, comparable within an allelic series), the binding signal (PRRX1 [2]) was 10.4 upbm affinity estimate (log intensity, higher = more binding, comparable within an allelic series) and the binding signal (PITX2) was 12.4 upbm affinity estimate (log intensity, higher = more binding, comparable within an allelic series). For the same sequence, the binding signal (HOXA7 [3]) was 8.65 upbm affinity estimate (log intensity, higher = more binding, comparable within an allelic series), the binding signal (CRX) was 12.4 upbm affinity estimate (log intensity, higher = more binding, comparable within an allelic series) and the binding signal (PRRX1 [4]) was 12.3 upbm affinity estimate (log intensity, higher = more binding, comparable within an allelic series).
CGTTGCTC was tested, and the binding signal (HOXA7 [1]) was 8.49 upbm affinity estimate (log intensity, higher = more binding, comparable within an allelic series), the binding signal (PAX4 [5]) was 9.58 upbm affinity estimate (log intensity, higher = more binding, comparable within an allelic series) and the binding signal (PAX4 [6]) was 9.38 upbm affinity estimate (log intensity, higher = more binding, comparable within an allelic series). For the same sequence, the binding signal (PAX4 [7]) was 9.57 upbm affinity estimate (log intensity, higher = more binding, comparable within an allelic series), the binding signal (PAX4 [8]) was 9.52 upbm affinity estimate (log intensity, higher = more binding, comparable within an allelic series) and the binding signal (PAX4 [9]) was 9.55 upbm affinity estimate (log intensity, higher = more binding, comparable within an allelic series). The binding signal (PAX4 [10]) was 9.55 upbm affinity estimate (log intensity, higher = more binding, comparable within an allelic series) and the binding signal (HOXA7 [3]) was 8.47 upbm affinity estimate (log intensity, higher = more binding, comparable within an allelic series).
CATTATTA was tested, and the binding signal (HOXA7 [1]) was 11.1 upbm affinity estimate (log intensity, higher = more binding, comparable within an allelic series), the binding signal (HOXB6) was 10 upbm affinity estimate (log intensity, higher = more binding, comparable within an allelic series) and the binding signal (HOXA7 [3]) was 8.89 upbm affinity estimate (log intensity, higher = more binding, comparable within an allelic series).
AACTTTAT was tested, and the binding signal (HOXA7 [1]) was 9.71 upbm affinity estimate (log intensity, higher = more binding, comparable within an allelic series), the binding signal (ALX3) was 9.63 upbm affinity estimate (log intensity, higher = more binding, comparable within an allelic series) and the binding signal (HOXA7 [3]) was 8.8 upbm affinity estimate (log intensity, higher = more binding, comparable within an allelic series).
In the case of AGACGGCG, the binding signal (HOXA7 [1]) is reported as 8.6 upbm affinity estimate (log intensity, higher = more binding, comparable within an allelic series) and the binding signal (HOXA7 [3]) is reported as 8.4 upbm affinity estimate (log intensity, higher = more binding, comparable within an allelic series).
With CTCTGAGC the binding signal (HOXA7 [1]) was 8.36 upbm affinity estimate (log intensity, higher = more binding, comparable within an allelic series) and the binding signal (HOXA7 [3]) was 8.46 upbm affinity estimate (log intensity, higher = more binding, comparable within an allelic series).
CTCATTTA was tested, and the binding signal (HOXA7 [1]) was 9.93 upbm affinity estimate (log intensity, higher = more binding, comparable within an allelic series) and the binding signal (HOXA7 [3]) was 8.72 upbm affinity estimate (log intensity, higher = more binding, comparable within an allelic series).
In the case of TGAGAGCA, the binding signal (HOXA7 [1]) is reported as 8.62 upbm affinity estimate (log intensity, higher = more binding, comparable within an allelic series) and the binding signal (HOXA7 [3]) is reported as 8.54 upbm affinity estimate (log intensity, higher = more binding, comparable within an allelic series).
In the case of GGCCTGAA, the binding signal (HOXA7 [1]) is reported as 8.61 upbm affinity estimate (log intensity, higher = more binding, comparable within an allelic series) and the binding signal (HOXA7 [3]) is reported as 8.38 upbm affinity estimate (log intensity, higher = more binding, comparable within an allelic series).
With AAATTACG the binding signal (HOXA7 [1]) was 10.3 upbm affinity estimate (log intensity, higher = more binding, comparable within an allelic series) and the binding signal (HOXA7 [3]) was 8.82 upbm affinity estimate (log intensity, higher = more binding, comparable within an allelic series).
With TCATTTCA the binding signal (HOXA7 [1]) was 9.51 upbm affinity estimate (log intensity, higher = more binding, comparable within an allelic series) and the binding signal (HOXA7 [3]) was 8.76 upbm affinity estimate (log intensity, higher = more binding, comparable within an allelic series).
In the case of CGGGTGCC, the binding signal (HOXA7 [1]) is reported as 8.6 upbm affinity estimate (log intensity, higher = more binding, comparable within an allelic series) and the binding signal (HOXA7 [3]) is reported as 8.41 upbm affinity estimate (log intensity, higher = more binding, comparable within an allelic series).
In the case of CCTGTGTC, the binding signal (HOXA7 [1]) is reported as 8.55 upbm affinity estimate (log intensity, higher = more binding, comparable within an allelic series) and the binding signal (HOXA7 [3]) is reported as 8.53 upbm affinity estimate (log intensity, higher = more binding, comparable within an allelic series).
AGAGACTG was tested, and the binding signal (HOXA7 [1]) was 8.18 upbm affinity estimate (log intensity, higher = more binding, comparable within an allelic series) and the binding signal (HOXA7 [3]) was 8.35 upbm affinity estimate (log intensity, higher = more binding, comparable within an allelic series).
In the case of AAGGCTAC, the binding signal (HOXA7 [1]) is reported as 8.53 upbm affinity estimate (log intensity, higher = more binding, comparable within an allelic series) and the binding signal (HOXA7 [3]) is reported as 8.49 upbm affinity estimate (log intensity, higher = more binding, comparable within an allelic series).
For ACAGCGAG, the binding signal (HOXA7 [1]) was 8.39 upbm affinity estimate (log intensity, higher = more binding, comparable within an allelic series) and the binding signal (HOXA7 [3]) was 8.41 upbm affinity estimate (log intensity, higher = more binding, comparable within an allelic series).
For CCGTAATA, the binding signal (HOXA7 [1]) was 10.2 upbm affinity estimate (log intensity, higher = more binding, comparable within an allelic series) and the binding signal (HOXA7 [3]) was 8.79 upbm affinity estimate (log intensity, higher = more binding, comparable within an allelic series).
CATTATGC was tested, and the binding signal (HOXA7 [1]) was 10.3 upbm affinity estimate (log intensity, higher = more binding, comparable within an allelic series) and the binding signal (HOXA7 [3]) was 8.86 upbm affinity estimate (log intensity, higher = more binding, comparable within an allelic series).
In the case of AAAATGAC, the binding signal (HOXA7 [1]) is reported as 10 upbm affinity estimate (log intensity, higher = more binding, comparable within an allelic series) and the binding signal (HOXA7 [3]) is reported as 8.89 upbm affinity estimate (log intensity, higher = more binding, comparable within an allelic series).
In the case of CATTTACA, the binding signal (HOXA7 [1]) is reported as 9.74 upbm affinity estimate (log intensity, higher = more binding, comparable within an allelic series) and the binding signal (HOXA7 [3]) is reported as 8.8 upbm affinity estimate (log intensity, higher = more binding, comparable within an allelic series).
For CCATAATC, the binding signal (HOXA7 [1]) was 9.89 upbm affinity estimate (log intensity, higher = more binding, comparable within an allelic series) and the binding signal (HOXA7 [3]) was 8.75 upbm affinity estimate (log intensity, higher = more binding, comparable within an allelic series).
AGCTCGGA was tested, and the binding signal (HOXA7 [1]) was 8.37 upbm affinity estimate (log intensity, higher = more binding, comparable within an allelic series) and the binding signal (HOXA7 [3]) was 8.35 upbm affinity estimate (log intensity, higher = more binding, comparable within an allelic series).
With GCAAGCTA the binding signal (HOXA7 [1]) was 8.39 upbm affinity estimate (log intensity, higher = more binding, comparable within an allelic series) and the binding signal (HOXA7 [3]) was 8.42 upbm affinity estimate (log intensity, higher = more binding, comparable within an allelic series).
In the case of CAGTAATC, the binding signal (HOXA7 [1]) is reported as 9.67 upbm affinity estimate (log intensity, higher = more binding, comparable within an allelic series) and the binding signal (HOXA7 [3]) is reported as 8.66 upbm affinity estimate (log intensity, higher = more binding, comparable within an allelic series).
CGTCCACC was tested, and the binding signal (HOXA7 [1]) was 8.57 upbm affinity estimate (log intensity, higher = more binding, comparable within an allelic series) and the binding signal (HOXA7 [3]) was 8.48 upbm affinity estimate (log intensity, higher = more binding, comparable within an allelic series).
AGGAGCCT was tested, and the binding signal (HOXA7 [1]) was 8.33 upbm affinity estimate (log intensity, higher = more binding, comparable within an allelic series) and the binding signal (HOXA7 [3]) was 8.35 upbm affinity estimate (log intensity, higher = more binding, comparable within an allelic series).
For GCAGGTCC, the binding signal (HOXA7 [1]) was 8.46 upbm affinity estimate (log intensity, higher = more binding, comparable within an allelic series) and the binding signal (HOXA7 [3]) was 8.46 upbm affinity estimate (log intensity, higher = more binding, comparable within an allelic series).
CTATTATA was tested, and the binding signal (HOXA7 [1]) was 10.7 upbm affinity estimate (log intensity, higher = more binding, comparable within an allelic series) and the binding signal (HOXA7 [3]) was 8.92 upbm affinity estimate (log intensity, higher = more binding, comparable within an allelic series).
With AAATTGCC the binding signal (HOXA7 [1]) was 10.3 upbm affinity estimate (log intensity, higher = more binding, comparable within an allelic series) and the binding signal (HOXA7 [3]) was 8.7 upbm affinity estimate (log intensity, higher = more binding, comparable within an allelic series).
